HPGD block = blocks human HPGD enzyme activity; 150,000 compounds, 4.3% hits; Potency, µM, for the others: top-dose activity change, negative = inhibition, hits mostly inhibitors; purified HPGD, NADH fluorescence kinetic, PGE2 substrate; active = well fitted inhibition curve with a large enough effect, not every such curve was filed as active; inconclusive = small, poorly fitted or top-dose-only effect, or another doubt; inactive = no such curve, though single readings can be large or run the other way; note: potency is the fitted concentration of half-maximal effect; % is set by controls: 0 for no effect and ±100 for the full control effect
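20 nM HPGD preincubated 15 min at room temperature with compound in 50 mM Tris-HCl pH 8, 0.01% Tween 20. Started with 1 mM NAD+ and 30 uM prostaglandin E2; NADH fluorescence (360/450 nm) read 5 times over 30-s intervals, last minus first.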
PNC inhibitor = blocks assembly of the perinucleolar compartment; PC3M PTB-GFP, PNC prevalence imaging, 16 h; active compounds read low; activity change (PNC), negative = inhibition, % at 10 µM; 140,000 compounds, 3.1% hits;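 active = readout at or below -70, meaning at least 70% loss of cells showing the perinucleolar compartment, a nuclear body marking cancer cells; inconclusive = readout between -30 and a set limit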;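 note: plate controls were DMSO wells for no effect and camptothecin positive control wells for full effect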
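Compounds are pinned in duplicate onto adhered PC3M cells stably expressing GFP-tagged PTB and incubated 16 h at 37 C. Cells are then fixed, nuclei stained with Hoechst, and PNC-positive cells counted.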
ALDH1A1 block = inhibitors of human aldehyde dehydrogenase 1A1; 220,000 compounds, 7.3% hits; P00352; Potency, µM (doses to about 75.3 µM), without a hit: top-dose activity, negative = inhibition, actives largely listed as inhibitors; AID 1030; Purified ALDH1A1, NADH fluorescence, propionaldehyde substrate; active = well fitted inhibition curve with a large enough effect, not every such curve was filed as active; inconclusive = small, poorly fitted or top-dose-only effect, or another doubt; inactive = no such curve, though single readings can be large or run the other way;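 note: potency is the fitted concentration of half-maximal effect; plate controls were no enzyme wells and a reference inhibitor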
Target sequence (P00352 whole entry, looked up): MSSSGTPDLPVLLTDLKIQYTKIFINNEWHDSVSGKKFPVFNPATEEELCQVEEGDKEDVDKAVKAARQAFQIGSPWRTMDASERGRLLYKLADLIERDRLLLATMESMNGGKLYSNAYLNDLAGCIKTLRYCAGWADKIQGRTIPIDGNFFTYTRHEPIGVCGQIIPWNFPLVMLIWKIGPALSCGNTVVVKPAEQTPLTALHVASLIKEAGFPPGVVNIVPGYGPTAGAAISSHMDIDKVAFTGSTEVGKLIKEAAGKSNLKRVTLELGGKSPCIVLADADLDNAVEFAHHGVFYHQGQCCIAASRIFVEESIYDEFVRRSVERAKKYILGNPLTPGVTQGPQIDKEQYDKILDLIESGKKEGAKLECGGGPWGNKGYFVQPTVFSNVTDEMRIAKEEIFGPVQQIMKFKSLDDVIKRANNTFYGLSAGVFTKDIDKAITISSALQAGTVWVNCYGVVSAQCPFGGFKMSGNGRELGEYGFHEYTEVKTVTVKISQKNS
HTT aggregate = mutant huntingtin aggregation inhibition; 220,000 compounds, 1.1% hits; Potency, µM (top dose mostly 46.1 µM), for inactives: at the highest dose activity change, negative = inhibition, usual class: inhibitors; PC12 HttQ103-GFP aggregates, Acumen cytometry, 40 h; note: potency is the fitted concentration of half-maximal effect; % is set by controls: 0 for no effect and ±100 for the full control effect; nearly all actives have a fitted effect of over 60% in size
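Multiplexed with ATP-based cell death, this channel scores GFP aggregates in PC12 cells expressing inducible HTTex1-Q103-GFP. Induction used 100 nM tebufenozide; compounds were tested in concentration series.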
HTT cytoprotect = Huntington cell model cytoprotection by ATP luminescence; PC12 HTT-Q103 induced, cytoprotection, ATP luminescence, 40 h; Potency, µM (highest dose often 56.4 µM), for inactives: cytoprotection (ATP increase), usual class: activators; 230,000 compounds, 0.14% hits; note: potency is the fitted concentration of half-maximal effect; % of control where 0% means no effect; nearly all actives have a fitted effect of over 45% in size
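Huntington model: PC12 line, ecdysone-inducible HTTQ103 exon1–GFP, tebufenozide 100 nM. Test articles in a dose series. Endpoint luminescence from cellular ATP.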
CBFb RUNX1 block = blocks binding between human CBF-beta and RUNX1; Q01196+Q13951; AlphaScreen CBFb-His/RUNX1-biotin binding, biochemical; Potency, µM (titrated, usually from 59.8 µM), inactives show at the highest dose activity, negative = inhibition, most hits filed as inhibitors; 230,000 tested, under 10 active; AID 1477; note: % of control where 0% means no effect
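Inhibition was taken as any reduction in AlphaScreen signal from the CBF-beta–RUNX1 pair (His and biotin tags, 30 nM each), measured after compound (15 min) and bead (90 min) incubations at room temperature.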
* hit, by the source's call; u = inconclusive; x = no result given; [ ] = remark or other dose. An excerpt weighted towards active compounds, which were near 11% of everything screened. Unless noted, calls come from the whole dose curve; as a rule, active = well fitted curve in the direction sought with a large enough effect; inconclusive = small, poorly fitted or top-dose-only effect, or another doubt; inactive = no such curve, though single readings can be large; an effect the other way counts as inactive or inconclusive.

SMILES	HPGD block	PNC inhibitor	ALDH1A1 block	HTT aggregate	HTT cytoprotect	CBFb RUNX1 block
COc1ccc(NC(=S)Nc2ccccn2)c(OC)c1	-19.5%	51.0	u	8.7%	4.0%[10 µM]	-2.8%
Cc1ccc(OC2C(O)COC2/C=C/C#Cc2ccc(C(C)(C)C)cc2)cc1 (stereo not drawn)	x	x	1.4%[13.5 µM]	x	-2.0%[10 µM]	16.7%[13.1 µM]
CC(S)C(=O)NCC(=O)O (stereo not drawn)	-7.2%	x	17.8µM*	-8.0%	-41.2%	0.8%
CCOc1ccc(C(=O)CN2CCN(S(=O)(=O)c3ccc(OC)cc3)CC2)cc1	-5.7%	-14.0	20µM*	20.9%	8.8%[1.9 µM]	2.2%
c1ccc(CN(CCN(Cc2ccccn2)Cc2ccccn2)Cc2ccccn2)nc1	x	x	-14.1%	x	x	10.1%
CCC(Oc1ccccc1)C(=O)Nc1ncc([N+](=O)[O-])s1 (stereo not drawn)	x	x	u	-13.8%[9.22 µM]	-3.7%[10 µM]	-7.4%
Fc1ccc2c(c1)/C(=N/Nc1ccccn1)CCS2	x	x	u	-6.4%	2.9%[10 µM]	-22.9%
COc1cccc(C(=O)CN2CCN(S(=O)(=O)c3ccc(Br)cc3)CC2)c1	-7.5%	0.0	11.2µM*	-6.9%	-16.0%	-0.3%
O=C1CSC(=Nc2cc(Cl)ccc2Cl)N1	10µM*	-16.8	0.6%	-19.0%	32.0%	1.7%
O=C(COc1cc(=O)n2c(n1)SCCC2)c1ccccc1	15.8µM*	-3.9	14.1µM*	-0.9%	13.6%	-1.5%
COC(=O)C1=C(C)Nc2nnnn2C1c1cccs1 (stereo not drawn)	15.8µM*	u	2.82µM*	u	3.8%	12.0%
Cc1cccc(C)c1OCCCCCNCCO	-11.9%	13.6	20µM*	-0.9%	-3.9%	-4.8%
O=C1c2ccccc2S(=O)(=O)N1CC1CC(c2ccccc2Cl)=NO1 (stereo not drawn)	14.1µM*	14.1	12.6µM*	4.0%	x	-0.6%
CC(C)[C@@H]1NC(=O)[C@H](CCCCN)NC(=O)[C@@H](Cc2c[nH]c3ccccc23)NC(=O)[C@H](Cc2ccc(O)cc2)NC(=O)[C@@H](NC(=O)[C@H](N)Cc2ccccc2)CSSC[C@@H](C(=O)N[C@@H](Cc2c[nH]c3ccccc23)C(N)=O)NC1=O	x	x	x	x	x	20.4%
CC(=O)NC(C)c1nc2ccccc2n1CC(=O)NC(C)CCc1ccccc1 (stereo not drawn)	x	x	-11.7%	12.3%	-28.8%	6.9%
O=C(c1ccco1)N1CCN(c2nc3ccccc3n3nnnc23)CC1	-28.3%	u	u	u	8.5%[10 µM]	2.7%
Cc1noc(C)c1-c1nccc(NC2CC2)n1	x	x	-3.6%	x	-31.4%	x
C[C@H](CO)NC(=O)[C@H]1C[C@@H]1[C@H](NP(=O)(c1ccccc1)c1ccccc1)c1ccccc1	-7.3%	x	2.2%	x	10.0%	20.0%
O=C(OC(C(=O)NCc1ccc2c(c1)OCO2)c1ccccc1F)c1ccco1 (stereo not drawn)	u	13.1	1.58µM*	6.6%	32.3%	2.3%
CCCCOc1ccc(C(O)(CC)CCN2CCOCC2)cc1 (stereo not drawn)	-6.6%	u	7.94µM*	-6.4%	8.9%[1.9 µM]	7.1%
Cc1cccc(NC(=O)CCCCCN2C(=O)c3ccccc3C2=O)n1	25.1µM*	36.5	u	-20.3%	-6.5%[0.074 µM]	6.4%
O=C(c1ccco1)N1CCN(C(=O)c2cccc3c2C(=O)N(Cc2cccnc2)C3)CC1	-3.6%	u	u	8.7%	-9.4%	-3.1%
Cc1ccc(C(=O)C(c2ccccc2)N2Cc3ccccc3C2=N)cc1 (stereo not drawn)	u	6.0	u	15.8µM*	20.0%[10 µM]	7.5%
COC(=O)C1=C(C(=O)OC)[C@@H]2Nc3ccccc3[C@@]23C[C@@H](C(=O)OC)N(S(=O)(=O)c2ccc(Br)cc2)C3=N1	-6.5%	x	-3.8%[13.5 µM]	x	-20.0%[10 µM]	-10.7%[13.1 µM]
COc1ccc(N2CSC3=C(C#N)C(c4cccc(OC)c4OC)CC(=O)N3C2)cc1 (stereo not drawn)	8.91µM*	12.3	12.6µM*	11.1%	-19.4%	-4.8%
CC1(C)O[C@H]2OC([C@H](O)CON3C(=O)c4ccccc4C3=O)[C@H](O)[C@H]2O1 (stereo partly drawn)	15.8µM*	40.3	4.0%	3.9%	x	4.6%[2.36 µM]
CCn1c(SCC(=O)c2c(N)n(C)c(=O)n(C)c2=O)nnc1-c1ccccc1	0.5%	14.6	5.3%	16.3%	9.3%[10 µM]	-7.5%
